Mtb FBA inh: Mtb FBA enzyme inhibitors, primary screen, biochemical, fluorescence, strain H37Rv; Fructose-bisphosphate aldolase (Mycobacterium tuberculosis (strain ATCC 25618 / H37Rv)), …; purified M. tuberculosis FBA, fluorescence read-out; inhibition, % at 1 µM; 360,000 tested, 2.3% active; in the data active = inhibition above about 27%
Rv3671c inh: Rv3671c serine protease inhibitors, primary screen, biochemical, fluorescence polarization, M. tuberculosis H37Rv | P9WHR9 | inhibition, % at 5.96 µM | 320,000 tested, 0.048% active | AID 2606, 2010; in the data active = inhibition above about 38%;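 note: extracellular domain of Rv3671c used as enzyme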
GDH-TPI inh: GDH-TPI coupling enzyme inhibitors, primary screen, artefact control for M. tuberculosis FBA inhibitor project, biochemical, absorbance, full deck. GDH-TPI coupled enzyme counterscreen, NADH absorbance. inhibition, % at 4.8 µM. AID 588335, 2011. 360,000 tested, 1.2% active; in the data active = inhibition above about 30%
Mtb UGM inh: M. tuberculosis UGM enzyme inhibitors, primary screen, biochemical, fluorescence polarization, single point. UDP-galactopyranose mutase (Mycobacterium tuberculosis (strain ATCC 25618 / H37Rv)), …. inhibition, % at 10 µM. purified UGM, fluorescence polarization probe displacement. 320,000 tested, 0.06% active; in the data active = inhibition above about 10%, passing the limit was not always enough
Target sequence (P9WIQ1 whole entry, looked up): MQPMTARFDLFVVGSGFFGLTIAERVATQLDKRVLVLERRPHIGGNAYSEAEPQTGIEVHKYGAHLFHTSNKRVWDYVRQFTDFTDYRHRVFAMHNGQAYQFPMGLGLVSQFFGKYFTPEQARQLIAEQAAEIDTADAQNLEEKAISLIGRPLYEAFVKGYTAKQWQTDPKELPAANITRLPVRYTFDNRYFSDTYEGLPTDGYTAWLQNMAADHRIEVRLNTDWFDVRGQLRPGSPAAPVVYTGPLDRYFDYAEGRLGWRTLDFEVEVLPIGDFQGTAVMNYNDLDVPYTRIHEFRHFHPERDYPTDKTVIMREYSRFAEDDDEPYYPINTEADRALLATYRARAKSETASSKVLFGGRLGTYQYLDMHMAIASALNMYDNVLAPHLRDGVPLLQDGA
Mtb betalactam: beta-lactam sensitization of Mtb H37Rv, H37Rv | 330,000 tested, 0.27% active | AID 434955, 2010 | inhibition, % at 25 µM | M. tuberculosis H37Rv growth with meropenem, percent inhibition;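 note: growth measured after seven days incubation then overnight dye step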
RecA splice inh: Mtb RecA intein splicing inhibitors, primary screen, biochemical, fluorescence, HTS. cell-free RecA intein splicing. inhibition, % (concentration not given with the values). 290,000 tested, 0.75% active; in the data active = inhibition above about 30%
GFP chromophore: counter-screen: blocks GFP chromophore formation, dose response, counter-screen, biochemical, fluorescence, homogeneous; shares compounds with RecA splice inh; EC50, µM; 2,100 tested, 83% active; AID 434968, 2010; cell-free GFP chromophore formation
Numbers stand for hits; – = inactive; ? = inconclusive; · = no result shown. Hits are enriched below; roughly 4% of the tested compounds scored in any of these assays. Unless noted, the rule behind the calls is not given here.

SMILES	Mtb FBA inh	Rv3671c inh	GDH-TPI inh	Mtb UGM inh	Mtb betalactam	RecA splice inh	GFP chromophore
CCCCCc1cc(=O)oc2c(C(CCN3CCCC(C)C3)c3ccc4c(c3)OCO4)c(OC)cc(OC)c12 (stereo not drawn)	–	–	–	–	–	35	20
CCN1CCCC1CNC(=O)c1cc2c(-c3ccc(Cl)cc3)nn(C)c2s1 (stereo not drawn)	–	–	–	–	–	–	·
Cc1ccc(C(=O)N/C(=C\c2ccc(-c3ccccc3[N+](=O)[O-])o2)C(=O)NCCN(C)C)cc1	–	–	–	–	–	–	·
O=[N+]([O-])c1c(Nc2ccccn2)cc(Cl)c2nonc12	–	–	–	–	–	87	2.1
CN(C)C(C(=O)NC1CCCCC1)c1ccc(Cl)cc1 (stereo not drawn)	–	–	–	–	–	–	·
COc1ccc(C(C(=O)NC2CCCCC2)N(C(=O)CCl)c2ccc(Cl)cc2)cc1 (stereo not drawn)	–	–	–	–	–	67	?
O=C1C(Cl)=C(N2CCC(C(=O)O)CC2)C(=O)c2ccccc21	–	–	–	–	–	50	13
O=c1[nH]c(Nc2ccccn2)cc2ccccc12	132	–	–	–	–	72	–
O=C(Oc1ccc(N(C(=O)c2ccncc2)S(=O)(=O)c2ccc(Cl)cc2)cc1)c1ccncc1	–	–	–	–	–	38	33
COc1ccc(/C=C/C(=O)c2ccccc2)cc1COc1ccc(F)cc1	–	–	–	–	–	41	–
[O-]C1=N/[N+](=C/c2ccc(Cl)c(Cl)c2)CC1	–	–	–	–	–	36	38
Cc1oc2c(O)c(O)ccc2c(=O)c1-c1cnn(-c2ccccc2)c1	–	–	–	–	–	–	·
CCOc1cccc(C2C(C#N)=C(N)Oc3cc(C)[nH]c(=O)c32)c1OCC (stereo not drawn)	–	–	–	–	–	–	·
C[C@H](CO)N1C[C@H](C)[C@@H](CN(C)C(=O)Nc2ccc3c(c2)OCO3)Oc2ccc(NC(=O)CCC(F)(F)F)cc2C1=O	–	–	–	–	–	·	·
Cc1cc(C)c2c(CN(Cc3ccccc3)Cc3ccccc3)cc(=O)oc2c1	–	·	·	·	·	·	·
CCOC(=O)c1c(CC(C)C)csc1NC(=O)CCl	–	–	–	–	–	52	–
CC12CN3CCN(CC(C3)/C1=N/NC(N)=O)C2	–	–	–	–	–	–	·
Cc1ccc(S(=O)(=O)Oc2ccc(C(c3c(C)[nH][nH]c3=O)c3c(C)[nH][nH]c3=O)cc2)cc1	–	–	–	–	–	97	–
O=S(=O)(NCc1ccc(F)cc1)c1ccc(-n2cccn2)cc1	–	–	–	–	–	–	·
O=C(O)COc1ccc(/C=C2/SC(=S)N(Cc3ccccc3)C2=O)cc1	–	–	–	–	–	53	36
Cc1nnc(N/N=C/c2ccccc2O)n1N	–	–	–	–	–	75	12
CCN(C(=O)COc1ccc(C(C)=O)cc1)c1cccc2ccccc12	–	–	–	–	–	·	·
CCOc1ccccc1C1C(C#N)=C(N)Nc2onc(-c3ccccc3)c21 (stereo not drawn)	–	–	–	–	–	78	16
Cn1[nH]c(CSc2ccc(Cl)cc2)cc1=O	–	–	–	–	–	93	27
Cc1cc(C(c2ccc(O)cc2)c2cc(C)c(O)cc2C)c(C)cc1O	–	–	–	–	–	33	–
Oc1ccc(C[C@H]2CNCCN2CC2(c3ccccc3)CC2)cc1	–	–	–	–	–	–	·
COc1ccc(NC(=O)N2CCOCC2)cc1	–	–	–	–	–	–	·
Cc1ccc(C(=O)Nc2nccs2)s1	–	–	–	–	–	–	·
C/C(=N\NC(=O)Cc1cc(=O)[nH][nH]1)c1cccc([N+](=O)[O-])c1	–	–	–	–	–	88	8.8
COc1ccc(OC)c(C2C(C(=O)c3cc4ccccc4o3)=C(O)C(=O)N2c2cc(C)on2)c1 (stereo not drawn)	–	–	–	–	–	–	·
